From PubChem BioAssay (EPA / NIEHS) come the findings set out here.

Inconclusive results are not listed. Activity calls are given as the source filed them. The calls were made as follows: active = hit-call score of the fitted dose curve at least 0.9, where 1 is the maximum; inconclusive = response in the unintended direction; inactive = score below 0.9.

In assay [1] the target is Neuropeptide Y receptor type 2 (Homo sapiens) (UniProt P49146). As to the kind of experiment: NVS_GPCR_hNPY2: NovaScreen (NVS) G Protein-Coupled Receptor Assay for human Neuropeptide Receptor Y2 (NPY2) (AID 2283277). As for the experimental part: NVS_GPCR_hNPY2 is a biochemical, single-readout assay that uses extracted gene-proteins from SK-N-MC in a cell-free assay. Measurements were taken 1 hour after chemical dosing in a 96-well plate.NVS_GPCR_hNPY2 is one of one assay component(s) measured or calculated from the NVS_GPCR_hNPY2 assay. It is designed to make measurements of radioligand binding, a form of binding reporter, as detected with scintillation counting signals by Filter-based radiodetection technology.Data from the assay component NVS_GPCR_hNPY2 was analyzed into 1 assay endpoint. This assay endpoint, NVS_GPCR_hNPY2, was analyzed in the positive analysis fitting direction relative to DMSO as the negative control and baseline of activity. Using a type of binding reporter, loss-of-signal activity can be used to understand changes in the binding as they relate to the gene NPY2R. Furthermore, this assay endpoint can be referred to as a primary readout, because the performed assay has only produced 1 assay endpoint. To generalize the intended target to other relatable targets, this assay endpoint is annotated to the gpcr intended target family, where the subfamily is rhodopsin-like receptor.
Binding assays used specific radioligands (tritiated, iodinated) with non-radioactive competitive displacement ligands in agonist or antagonist protocols (as indicated) and various reference compounds and inhibitors to titrate specific binding to receptors and transporters. Most enzyme assays (CYPs, kinases, phosphatases, proteases, HDACs) used recombinant protein and specific substrates (fluorescence mostly, some colorimetric and radioactive) and inhibitors, followed by a biochemical separation of substrate and product. All assays for the biochemical HTS were initially run in duplicate at a single concentration (10 uM for CYP450 assays and 25 uM for all others). Assay-chemical combinations meeting a pre-defined threshold (e.g., 30% inhibition and other criteria defined below) were then run in singleton concentration-response format with maximum concentration of 20 uM for CYPs and 50 uM for all others. Each assay was run with positive and negative controls, and concurrent controls on every plate. The follow-up (secondary) screen tested active chemical-pairs in concentration series, as well as a few additional assays not tested in the primary screen, some selected negative inactives, and several cases re-run in the concentration series for confirmatory purposes.

For assay [2], the target named is Muscarinic acetylcholine receptor M1 (Homo sapiens) (UniProt P11229). Briefly: NVS_GPCR_hM1: NovaScreen (NVS) G Protein-Coupled Receptor Assay for human Muscarinic, M1 Receptor (AID 2283270). An outline of the steps: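 Actives from a duplicate 25 uM single-point screen were retested in concentration series. Binding measured as displacement of a radioligand from CHO-derived receptor preparation, 1 h incubation, filtration and scintillation counting, analysed as signal loss against DMSO.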

The target in assay [3] is Muscarinic acetylcholine receptor M2 (Homo sapiens) (UniProt P08172). As to the kind of experiment: NVS_GPCR_hM2: NovaScreen (NVS) G Protein-Coupled Receptor Assay for human Muscarinic, M2 Receptor (AID 2283273). In short, it runs like this: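 Filter-based radiodetection read bound radioligand 1 h after dosing CHO-derived membrane protein. Single-concentration duplicates (25 uM) first, then concentration-response for actives; signal loss versus DMSO scored.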

In assay [4] the target is Muscarinic acetylcholine receptor M5 (Homo sapiens) (UniProt P08912). Briefly: NVS_GPCR_hM5: NovaScreen (NVS) G Protein-Coupled Receptor Assay for human Muscarinic, M5 Receptor (AID 2283275). In short, it runs like this: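 Chemicals passing a primary duplicate screen at 25 uM were run as singleton concentration series, maximum 50 uM. Displacement of a specific radioligand from CHO-extracted receptor was read by filter scintillation after 1 h, relative to DMSO.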

Assay [5] concerns the target Muscarinic acetylcholine receptor M3 (Homo sapiens) (UniProt P20309). As to the kind of experiment: NVS_GPCR_hM3: NovaScreen (NVS) G Protein-Coupled Receptor Assay for human Muscarinic, M3 Receptor (AID 2283272). In short, it runs like this:
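Radioligand displacement binding on human M3 receptor in CHO-derived membranes, 1 h incubation, filter-based scintillation counting. Primary screen in duplicate at 25 uM; actives followed up in concentration series; loss of signal versus DMSO.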

The target in assay [6] is human Muscarinic, M4 Receptor, CHRM4 (gene 1132) (UniProt P08173). As to the kind of experiment: NVS_GPCR_hM4: NovaScreen (NVS) G Protein-Coupled Receptor Assay for human Muscarinic, M4 Receptor (AID 2283274). An outline of the steps: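 Filter-based scintillation counting of radioligand bound to CHO-expressed human M4 preparations after 1 h; loss of signal fitted versus DMSO. Initial duplicate testing at 25 uM, concentration-response follow-up for actives.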

The target of assay [7] is human Neurotensin Receptor (NTS), NTSR1 (gene 4923) (UniProt P30989). As to the kind of experiment: NVS_GPCR_hNTS: NovaScreen (NVS) G Protein-Coupled Receptor Assay for human Neurotensin Receptor (NTS) (AID 2283279). In short, it runs like this:
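Compounds competed with a radiolabelled ligand for binding to CHO-derived human neurotensin receptor; bound signal counted after filtration, 1 h. Screened first at a single concentration of 25 uM in duplicate, then concentration series to 50 uM maximum for actives.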

The target of assay [8] is human Neurokinin, NK2 Receptor, TACR2 (gene 6865) (UniProt P21452). As to the kind of experiment: NVS_GPCR_hNK2: NovaScreen (NVS) G Protein-Coupled Receptor Assay for human Neurokinin, NK2 Receptor (AID 2283278).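 Also: actives reduce bound radioligand signal relative to DMSO baseline.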 An outline of the steps: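 Filter-based scintillation counting measured radioligand bound to receptor extracted from CHO cells, 4 hours after compound addition. Chemicals screened first at 25 uM in duplicate, with actives retested in concentration series relative to DMSO.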

The target in assay [9] is human Leukotriene B4 Receptor 1 (LTB4-BLT1), LTB4R (gene 1241) (UniProt Q15722). Briefly: NVS_GPCR_hLTB4_BLT1: NovaScreen (NVS) G Protein-Coupled Receptor Assay for human Leukotriene B4 Receptor 1 (LTB4-BLT1) (AID 2283271). In short, it runs like this: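 Cell-free human neutrophil receptor preparation, 1 h exposure, radioligand binding read by filter scintillation counting. Single 25 uM duplicate screen, then concentration series topping at 50 uM; binding loss scored against DMSO baseline.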
human Leukotriene B4 Receptor 1 (LTB4-BLT1), LTB4R (gene 1241), sequence (Q15722 whole entry, looked up): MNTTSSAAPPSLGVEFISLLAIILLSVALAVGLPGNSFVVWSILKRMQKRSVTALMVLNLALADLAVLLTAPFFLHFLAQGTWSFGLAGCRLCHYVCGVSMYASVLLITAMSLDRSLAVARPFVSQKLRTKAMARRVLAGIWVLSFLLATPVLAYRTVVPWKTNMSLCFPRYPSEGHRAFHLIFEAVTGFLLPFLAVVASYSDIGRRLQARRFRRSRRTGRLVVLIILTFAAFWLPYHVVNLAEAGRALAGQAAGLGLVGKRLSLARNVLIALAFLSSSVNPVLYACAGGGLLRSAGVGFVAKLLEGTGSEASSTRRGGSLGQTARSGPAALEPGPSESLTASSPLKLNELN

human Neurokinin, NK2 Receptor, TACR2 (gene 6865), sequence (P21452 whole entry, looked up): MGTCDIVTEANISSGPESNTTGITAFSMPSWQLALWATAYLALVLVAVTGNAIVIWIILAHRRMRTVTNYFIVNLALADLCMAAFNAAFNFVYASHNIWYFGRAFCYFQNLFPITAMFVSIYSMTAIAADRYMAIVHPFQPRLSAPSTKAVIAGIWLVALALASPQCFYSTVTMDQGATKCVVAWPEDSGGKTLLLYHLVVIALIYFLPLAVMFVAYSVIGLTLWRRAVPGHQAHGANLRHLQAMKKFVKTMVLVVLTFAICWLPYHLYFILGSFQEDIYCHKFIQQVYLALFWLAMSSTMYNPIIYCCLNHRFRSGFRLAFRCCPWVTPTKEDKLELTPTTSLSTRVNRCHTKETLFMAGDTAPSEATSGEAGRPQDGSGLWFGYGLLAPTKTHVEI
human Muscarinic, M4 Receptor, CHRM4 (gene 1132), sequence (P08173 whole entry, looked up): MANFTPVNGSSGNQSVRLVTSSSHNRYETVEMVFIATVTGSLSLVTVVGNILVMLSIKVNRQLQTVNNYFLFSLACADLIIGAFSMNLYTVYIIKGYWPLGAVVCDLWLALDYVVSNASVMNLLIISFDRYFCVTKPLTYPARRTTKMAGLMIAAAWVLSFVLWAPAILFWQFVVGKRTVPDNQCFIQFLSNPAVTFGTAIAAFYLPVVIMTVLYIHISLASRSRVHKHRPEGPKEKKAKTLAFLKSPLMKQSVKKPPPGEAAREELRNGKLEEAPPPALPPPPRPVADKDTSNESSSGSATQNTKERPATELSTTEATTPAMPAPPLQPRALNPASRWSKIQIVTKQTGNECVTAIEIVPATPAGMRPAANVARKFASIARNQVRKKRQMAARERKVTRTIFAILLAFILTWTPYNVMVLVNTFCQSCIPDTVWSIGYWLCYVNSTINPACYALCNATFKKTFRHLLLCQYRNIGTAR
Neuropeptide Y receptor type 2 (Homo sapiens), sequence (P49146 whole entry, looked up): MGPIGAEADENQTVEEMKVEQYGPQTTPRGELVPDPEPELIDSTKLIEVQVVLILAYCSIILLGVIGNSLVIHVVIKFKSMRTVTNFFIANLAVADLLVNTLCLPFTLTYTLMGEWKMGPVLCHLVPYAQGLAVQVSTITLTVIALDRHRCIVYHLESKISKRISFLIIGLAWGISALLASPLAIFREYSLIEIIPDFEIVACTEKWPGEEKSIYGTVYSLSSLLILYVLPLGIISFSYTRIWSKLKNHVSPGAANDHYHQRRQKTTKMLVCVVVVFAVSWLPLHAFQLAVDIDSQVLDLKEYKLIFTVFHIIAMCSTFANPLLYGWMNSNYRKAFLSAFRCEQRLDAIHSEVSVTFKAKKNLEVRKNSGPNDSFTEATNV
Muscarinic acetylcholine receptor M2 (Homo sapiens), sequence (P08172 whole entry, looked up): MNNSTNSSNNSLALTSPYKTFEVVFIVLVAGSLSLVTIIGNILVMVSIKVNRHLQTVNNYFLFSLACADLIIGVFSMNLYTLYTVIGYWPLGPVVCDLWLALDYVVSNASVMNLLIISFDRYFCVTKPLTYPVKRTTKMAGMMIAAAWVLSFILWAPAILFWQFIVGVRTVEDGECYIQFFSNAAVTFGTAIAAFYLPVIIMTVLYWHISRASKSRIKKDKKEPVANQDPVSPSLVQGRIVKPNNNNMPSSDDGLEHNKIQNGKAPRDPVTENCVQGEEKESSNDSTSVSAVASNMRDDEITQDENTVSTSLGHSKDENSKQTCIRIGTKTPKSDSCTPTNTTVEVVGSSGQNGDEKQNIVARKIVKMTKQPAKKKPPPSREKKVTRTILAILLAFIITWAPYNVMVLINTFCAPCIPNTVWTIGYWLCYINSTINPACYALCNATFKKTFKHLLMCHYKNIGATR
Muscarinic acetylcholine receptor M1 (Homo sapiens), sequence (P11229 whole entry, looked up): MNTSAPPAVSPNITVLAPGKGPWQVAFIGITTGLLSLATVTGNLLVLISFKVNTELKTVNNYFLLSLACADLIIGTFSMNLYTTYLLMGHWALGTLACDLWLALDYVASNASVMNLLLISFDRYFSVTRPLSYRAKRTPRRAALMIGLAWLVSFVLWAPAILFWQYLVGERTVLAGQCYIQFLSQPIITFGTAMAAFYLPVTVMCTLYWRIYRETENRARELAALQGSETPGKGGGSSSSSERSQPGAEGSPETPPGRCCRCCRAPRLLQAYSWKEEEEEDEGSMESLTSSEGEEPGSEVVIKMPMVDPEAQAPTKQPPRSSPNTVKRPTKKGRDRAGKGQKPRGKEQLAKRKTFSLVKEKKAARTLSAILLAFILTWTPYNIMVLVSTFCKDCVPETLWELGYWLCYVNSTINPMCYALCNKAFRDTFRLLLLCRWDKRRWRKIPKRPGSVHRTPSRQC
Muscarinic acetylcholine receptor M5 (Homo sapiens), sequence (P08912 whole entry, looked up): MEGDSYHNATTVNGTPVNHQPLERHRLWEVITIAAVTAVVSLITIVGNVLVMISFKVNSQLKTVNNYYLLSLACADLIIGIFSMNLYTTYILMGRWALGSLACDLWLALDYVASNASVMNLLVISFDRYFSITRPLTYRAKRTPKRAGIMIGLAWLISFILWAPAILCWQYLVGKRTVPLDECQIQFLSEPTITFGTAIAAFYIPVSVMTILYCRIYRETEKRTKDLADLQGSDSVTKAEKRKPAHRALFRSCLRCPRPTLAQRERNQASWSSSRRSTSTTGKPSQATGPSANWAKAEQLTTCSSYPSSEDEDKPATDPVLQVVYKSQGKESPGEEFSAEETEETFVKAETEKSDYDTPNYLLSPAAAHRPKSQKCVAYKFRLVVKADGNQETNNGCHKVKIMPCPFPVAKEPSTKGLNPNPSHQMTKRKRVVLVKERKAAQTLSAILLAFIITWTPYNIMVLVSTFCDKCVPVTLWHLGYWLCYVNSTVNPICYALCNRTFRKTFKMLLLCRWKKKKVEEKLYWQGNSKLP
Muscarinic acetylcholine receptor M3 (Homo sapiens), sequence (P20309 whole entry, looked up): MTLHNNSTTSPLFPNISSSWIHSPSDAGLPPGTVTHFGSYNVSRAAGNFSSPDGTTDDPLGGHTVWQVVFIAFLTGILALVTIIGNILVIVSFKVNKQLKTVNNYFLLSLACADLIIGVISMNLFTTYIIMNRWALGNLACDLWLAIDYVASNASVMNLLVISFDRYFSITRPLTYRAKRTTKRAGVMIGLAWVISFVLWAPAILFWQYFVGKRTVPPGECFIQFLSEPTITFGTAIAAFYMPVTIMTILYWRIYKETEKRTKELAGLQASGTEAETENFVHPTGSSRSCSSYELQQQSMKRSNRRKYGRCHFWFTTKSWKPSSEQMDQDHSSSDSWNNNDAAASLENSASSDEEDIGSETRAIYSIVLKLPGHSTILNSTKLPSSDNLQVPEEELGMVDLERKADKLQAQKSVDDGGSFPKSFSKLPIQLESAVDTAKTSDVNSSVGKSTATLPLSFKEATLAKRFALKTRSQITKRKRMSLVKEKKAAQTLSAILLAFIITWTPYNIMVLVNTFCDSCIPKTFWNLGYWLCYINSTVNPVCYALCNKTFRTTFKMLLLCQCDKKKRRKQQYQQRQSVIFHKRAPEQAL
human Neurotensin Receptor (NTS), NTSR1 (gene 4923), sequence (P30989 whole entry, looked up): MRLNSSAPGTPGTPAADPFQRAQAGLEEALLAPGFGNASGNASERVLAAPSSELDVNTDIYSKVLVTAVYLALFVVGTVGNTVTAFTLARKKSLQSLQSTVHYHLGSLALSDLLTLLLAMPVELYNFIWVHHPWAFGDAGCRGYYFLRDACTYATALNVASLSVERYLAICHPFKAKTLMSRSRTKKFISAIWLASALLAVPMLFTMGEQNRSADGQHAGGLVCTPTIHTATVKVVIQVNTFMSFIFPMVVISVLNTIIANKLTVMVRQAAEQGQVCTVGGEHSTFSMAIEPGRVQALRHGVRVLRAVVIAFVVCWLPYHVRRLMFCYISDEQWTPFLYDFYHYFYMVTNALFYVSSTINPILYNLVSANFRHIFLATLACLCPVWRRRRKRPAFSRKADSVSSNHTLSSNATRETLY

Take `CC(=O)OC/C=C(\C)CCC=C(C)C`: the compound was classed as inactive in assay [1].
In the case of `Oc1ccc2c(c1)OC[C@@H](N1CCC(O)(c3ccc(F)cc3)CC1)[C@H]2O`, the result in [2] and in assay [3] was inactive. Moreover, the half-maximal activity concentration (AC50) (usually the concentration giving half of the maximal activity seen) in assay [4] was 16 µM (active).
With `Cc1ccc(Cl)cc1`, the result in assay [1] was inactive.
`Cc1c(C(=O)O)c(O)cc2c1C(=O)c1c(O)c([C@@H]3O[C@H](CO)[C@@H](O)[C@H](O)[C@H]3O)c(O)c(O)c1C2=O`: the result in assay [5], in assay [3] and in assay [6] was inactive.
On to `NCCO`, for which the AC50 in assay [7] was 37.9 µM (active).
With `COc1ccc(S(=O)(=O)N2C(=O)[C@@](c3ccccc3OC)(N3C[C@H](O)C[C@H]3C(=O)N(C)C)c3cc(Cl)ccc32)c(OC)c1`, in assay [8], the concentration at half-maximal activity (AC50) was 9.61 µM (active).
As for `CCOC(=O)CCC(=O)OCC`, the concentration at half-maximal activity (AC50) in assay [9] was 25 µM (active). Further, the compound was called inactive in assay [3], in [1] and in [8].
For the compound `CCCCC(CC)COC(=O)CC(C(=O)OCC(CC)CCCC)S(=O)(=O)O` (centres undefined), the AC50 in assay [2] was 34.6 µM (active); in assay [9], 25 µM (active); in [5], 39.4 µM (active); in [6], 37.6 µM (active); in assay [4], 18 µM (active); in assay [8], 35.7 µM (active).
As for `CNCc1cc(F)ccc1Oc1ccc(Cl)c(Cl)c1`, the AC50 in assay [3] and in assay [6] was 25 µM (active) in each case.
In the case of `C[C@]12C=CC(=O)C=C1CC[C@@H]1[C@@H]2C(=O)C[C@@]2(C)[C@H]1CC[C@]2(O)C(=O)CO`, the AC50 in assay [3] was 15 µM (active); in assay [6] it was 25 µM (active).
The like results for `CC1(C)CC(N=C=O)CC(C)(CN=C=O)C1` (centres undefined) were, in that order, 0.367 µM (active) and 2.94 µM (active).
`Nc1nc(N)c2nc(CNc3ccc(C(=O)N[C@@H](CCC(=O)O)C(=O)O)cc3)cnc2n1`: the AC50 in assay [3] is 40.7 µM (active). In assay [1], the compound was called inactive.
`CCc1c(C(=O)NN2CCCCC2)nn(-c2ccc(Cl)cc2Cl)c1-c1ccc(Br)cc1`: the compound was classed as inactive in assay [8].
